Values joined by “and” are separate entries in the source; they are usually repeats but may differ in a detail not shown here. Equal entries are not always repeated. Results filed as inconclusive are left out. A number with no mark means an inactive call. Calls follow the shape of the dose curve; as a rule, active = well fitted curve in the direction sought with a large enough effect in the signal ratio, with a control signal flat; inconclusive = small, poorly fitted or top-dose-only effect, or a change in a side signal; inactive = no such curve, though single readings can be large or run the other way; the % refers to the signal ratio.

The values below come from PubChem BioAssay (NCATS).

Glucocorticoid receptor (Homo sapiens), sequence (P04150 whole entry, looked up): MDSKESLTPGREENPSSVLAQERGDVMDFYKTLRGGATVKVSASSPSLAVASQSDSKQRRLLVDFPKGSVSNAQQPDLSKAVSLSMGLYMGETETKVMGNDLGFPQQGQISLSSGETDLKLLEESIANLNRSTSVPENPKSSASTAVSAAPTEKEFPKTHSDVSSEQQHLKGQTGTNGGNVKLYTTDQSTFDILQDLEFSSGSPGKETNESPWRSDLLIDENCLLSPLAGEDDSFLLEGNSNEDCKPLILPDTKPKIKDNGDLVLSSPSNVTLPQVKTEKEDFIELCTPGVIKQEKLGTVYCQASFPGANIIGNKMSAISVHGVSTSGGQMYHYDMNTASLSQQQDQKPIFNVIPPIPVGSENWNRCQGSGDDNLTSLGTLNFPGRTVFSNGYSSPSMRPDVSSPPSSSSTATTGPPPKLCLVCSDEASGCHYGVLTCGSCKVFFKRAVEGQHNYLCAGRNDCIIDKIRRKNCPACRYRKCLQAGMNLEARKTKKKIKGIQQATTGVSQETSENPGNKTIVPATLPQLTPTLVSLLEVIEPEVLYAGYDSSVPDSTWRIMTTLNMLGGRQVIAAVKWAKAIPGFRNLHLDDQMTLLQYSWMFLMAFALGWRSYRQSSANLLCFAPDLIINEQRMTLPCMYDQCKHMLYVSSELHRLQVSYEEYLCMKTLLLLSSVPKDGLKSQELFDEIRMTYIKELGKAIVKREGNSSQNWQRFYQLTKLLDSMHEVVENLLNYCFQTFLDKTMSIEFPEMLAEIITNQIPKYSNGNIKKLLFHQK

This experiment concerns the target Glucocorticoid receptor (Homo sapiens) (UniProt P04150). Briefly: qHTS assay for small molecule agonists of glucocorticoid receptor signaling (AID 588532). The conditions noted are these: HeLa MMTV-bla, beta-lactamase ratio, agonist, 18 h; activation: hits give high values, percent of dexamethasone control, DMSO zero. The text has this:
NIH Chemical Genomics Center [NCGC] U.S. Environmental Protection Agency [EPA] National Institutes of Environmental Health Sciences [NIEHS] National Toxicology Program [NTP] NCGC Assay Overview The Glucocorticoid receptor (GR), a nuclear receptor subfamily member and its natural ligands includes […] etc. The GR is a validated drug target for inflammation. GR ligands such as dexamethasone are clinically available as anti-inflammatory drugs. Glucocorticoids implicate role in carbohydrate, protein and lipid metabolisms and programmed cell death. They are also a component of many chemotherapy regimens for the treatment of leukemias, lymphomas, and myelomas because of their role in the induction of apoptosis.
NCGC Assay Protocol Summary Using a beta-lactamase reporter-gene under control of glucocorticoid response element (GRE), a cell-based assay [CellSensor MMTV-bla HeLa cell line assay developed by Invitrogen] was used to measure GR ligands signaling. CellSensor MMTV-bla HeLa cells were used with assay medium containing 1% charcoal/dextran treated FBS, 0.1 mM NEAA, 1 mM sodium pyruvate and 25mM HEPES. The assay was performed in clear bottom black Greiner 1536-well plates. Dexamethasone and Mifepristine were used in the screen as agonist and antagonist positive controls respectively. Library compounds were measured for their ability to stimulate the reporter gene activity. Compounds were screened in a titration series in 1536-well format. The fluorescence intensity (405 nm excitation, 460/530 nm emission) was measured using an EnVision plate reader. Data was normalized relative to Dexamethasone control (0.1 uM, 100%), and DMSO only wells (basal, 0%). Concentration-response titration points for each compound were fitted to the Hill equation yielding concentrations of half-maximal stimulation (EC50) and maximal response (efficacy) values. qHTS protocol for GR beta-lactamase assay in agonist mode [Step] [Parameter] [Value] [Description] 1. Reagent; 6 uL; 1500 cells/well 2. Incubation; 37 C for 3-5 hrs 3. Compounds; 23 nL; 0.59 nM to 92 uM 4. Controls (Dexamethasone); 23 nL, - One column with dose response, start 4.6uM, 1:3 dilutions in duplicates - Final concentrations of 0.1 uM and 2 nM in two columns 5. Incubation; 37 C for 18 hrs 6. Detection reagent; 1 uL of CCF4-dye 7. Incubation; RT for 2 hrs 8. Detection; Fluorescence; Envision plate reader
In the case of `C=CCOC(=O)C(C)(C)OC(=O)c1cc(-n2c(=O)cc(C(F)(F)F)n(C)c2=O)ccc1Cl`, the activation was -1.05%.

With `CCOC(=O)Nc1cccc(OC(=O)Nc2ccccc2)c1`, the activation was -3.53%. With `CCCCCCCCCCCCCCC(Br)C(=O)O` (stereo not given), the activation is -1.04%. For `CCOc1cc(Oc2ccc(C(F)(F)F)cc2Cl)ccc1[N+](=O)[O-]`, the activation is -12.9%. Take `CCOP(=S)(OCC)SCCl`: the activation was 12.1%. With `CCOc1nc(NC)nc(NC(=O)NS(=O)(=O)c2ccccc2C(=O)OC)n1`, the activation is 15%. Take `CC(C)=CC1[C@H](C(=O)OCc2cccc(Oc3ccccc3)c2)C1(C)C` (stereo not given in full): the activation is 1.86%. `N#CCNC(=O)c1cnccc1C(F)(F)F`: the activation is 0.151%.

On to `CN1COCN(Cc2cnc(Cl)s2)/C1=N\[N+](=O)[O-]`, for which the activation was -3.49%. The figure for `CCc1cc(C)cc(CC)c1-c1c(OC(=O)C(C)(C)C)n2n(c1=O)CCOCC2` is -0.342%; for `CCCC1COC(Cn2cncn2)(c2ccc(Cl)cc2Cl)O1` (stereo not given) it is 4.96% and -1.29%.

Turning to `Nc1cnn(-c2ccccc2)c(=O)c1Cl`, the activation is -1.22%. With `CC(Oc1ccc(Cl)cc1Cl)C(=O)O` (stereo not given) the figure was 6.74%; with `CCN(CC)C(=O)SCc1ccc(Cl)cc1`, -4.08%; with `CCOc1nc(F)cc2nc(S(=O)(=O)Nc3c(Cl)cccc3Cl)nn12`, 0.859%. With `Oc1c(Br)c(Br)c(Br)c(Br)c1Br` the figure was 3.02%; with `O=[N+]([O-])c1ccc(Oc2ccc(Cl)cc2Cl)cc1`, -3.5%; with `O=[N+]([O-])c1ccc(Oc2ccc(C(F)(F)F)cc2[N+](=O)[O-])cc1`, -2.99%. For the compound `ClCc1ccccc1Cl`, the activation was -3.29%. With `CC(C)[C@@H](Nc1ccc(C(F)(F)F)cc1Cl)C(=O)OC(C#N)c1cccc(Oc2ccccc2)c1` (stereo not given in full) the figure was -3.97%; with `CCCOCC(=Nc1ccc(Cl)cc1C(F)(F)F)n1ccnc1`, -3.28%; with `C[C@H]1[C@H](c2ccc(Cl)cc2)SC(=O)N1C(=O)NC1CCCCC1`, -1.81%. With `C1CC[CH]([Sn]([CH]2CCCCC2)[CH]2CCCCC2)CC1` the figure was -10.4%; with `CNC(=O)Oc1cc(C)c(SC)c(C)c1`, 13.5%; with `CNP(=O)(OC)Oc1ccc(C(C)(C)C)cc1Cl` (stereo not given), 0.207%. For `CCCCCCCCCCCC#N`, the activation was -5.17%. `O=C(O)C(F)(F)C(F)(F)C(F)(F)C(F)(F)C(F)(F)F`: the activation is 4.09%. Regarding `ClC1=C(Cl)C2(Cl)C3C(Cl)C(Cl)CC3C1(Cl)C2(Cl)Cl` (stereo not given), the activation is 17.3%. In the case of `CCCCC(CC)CO[N+](=O)[O-]` (stereo not given), the activation is -6.71%. On to `CCCCCCCCCCCCN(C)C`, for which the activation is -15.1%. With `S=C([S-])NCCNC(=S)[S-].[Mn+2]` the figure was -3.05%; with `CC1(C)CC/C(=C\c2ccc(Cl)cc2)C1(O)Cn1cncn1` (stereo not given), -0.523%. On to `CCOP(=O)(OCC)Oc1nc(Cl)c(Cl)cc1Cl`, for which the activation is -1.13%. With `O=C(CCl)c1ccccc1` the figure was 5.85% and 11.4%; with `O=S(=O)(c1ccc(O)cc1)c1ccc(O)cc1`, -0.412%. Consider `COP(=O)(OC)OC(Br)C(Cl)(Cl)Br` (stereo not given), for which the activation was -8%.

For `O=C(O)C(F)(F)C(F)(F)C(F)(F)C(F)(F)C(F)(F)C(F)(F)C(F)(F)C(F)(F)F`, the activation was -0.386% and 5.13%. With `CCOP(=O)(NC(C)C)Oc1ccc(S(C)(=O)=O)c(C)c1` (stereo not given) the figure was 2.64%. As to `O=c1[nH]c2ccccc2c(=O)o1`, the activation is -0.7%.

Regarding `CC(C)C1(C)N=C(c2nc3ccccc3cc2C(=O)O)NC1=O` (stereo not given), the activation is 2.3%.
